From PubChem BioAssay (NCI)
Several values for one entry are separate records, joined by “and”; a condition that tells them apart may be missing. Equal values may be shown once. About 79,000 compounds went through this panel and 15% of them were active in at least one assay; those are over-represented in the sample as a whole. Unmarked numbers belong to inactive results. Activity calls are given as the source filed them. Rule as the data show it: active = growth inhibition above about 70%; inactive = the rest.

assay: NCI Yeast Anticancer Drug Screen. Data for the sgs1 mgt1 strain (AID 161);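 also: 0% = growth of cultures given vehicle only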; conditions: S. cerevisiae sgs1 mgt1 strain, stronger effect = higher value; at 50.0 µM unless noted
Procedure, shortened: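 Compounds are added to genetically altered yeast, and growth is compared with cultures given vehicle alone to give percent inhibition.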

Row | SMILES | growth inhibition [%]
1 | NC(=O)OCCOC(N)=O | -31.9
2 | N#CCNC(=O)Cc1ccccc1 | -10.2
3 | CN(C)c1ccc(C(c2ccc(N(C)C)cc2)c2ccc([N+](=O)[O-])cc2)cc1 | -48.3
4 | COCN(CCc1ccccc1)CCN(C)C | 35
5 | C[N+](C)(CCCCCCCCCC[N+](C)(C)CC(=O)c1ccccc1)CC(=O)c1ccccc1 | 24.7
6 | COc1cccc(C)c1NC(=O)NCCCl | 13.2
7 | COC1=CC(=O)c2cc3ccc(OC)c(N)c3nc2C1=O | 5.45

assay: NCI Yeast Anticancer Drug Screen. Data for the cln2 rad14 strain (AID 165);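 also: 0% = growth equal to vehicle treated cultures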; conditions: S. cerevisiae cln2 rad14 strain, stronger effect = higher value; at 50.0 µM unless noted
Procedure, shortened: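 Yeast carrying cln2 and rad14 alterations (cell cycle control and DNA damage repair) were exposed to compounds. Growth inhibition was measured against vehicle-treated controls.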

Row | SMILES | growth inhibition
8 | Cc1nnc(N)nc1C | -0.8%
9 | COc1ccc(C(=O)CC(c2ccccc2)C(C#N)c2ccccc2)cc1 (configuration not stated) | -107% and -72.5%
10 | CN1CC2=C(NC(=S)NC2c2ccc(Cl)cc2)/C(=C/c2ccc(Cl)cc2)C1 (configuration not stated) | 14.4%
11 | CSc1nc(NC2OC(COC(C)=O)C(OC(C)=O)C(OC(C)=O)C2OC(C)=O)c(N=CC=Nc2c(NC3OC(COC(C)=O)C(OC(C)=O)C(OC(C)=O)C3OC(C)=O)nc(SC)[nH]c2=O)c(=O)[nH]1 (configuration not stated) | -17.7%
12 | Cc1ccc2c(c1)C1(c3ccc(Cl)cc3Cl)Oc3ccc(C)cc3C(c3ccc(Cl)cc3Cl)(O2)O1 | -4.65%
13 | Cc1cc(Cl)ccc1NC(=O)Oc1ccc(C#N)cc1 | -10.6%
14 | OCCN/N=C/c1ccncc1 | 15.2%
15 | COS(=O)(=O)N(C)c1nc(N(C)C)nc(N(C)C)n1 | 22.9%
16 | ON=C(c1ccccn1)c1ccccn1 | 4.35%
17 | COC1OC2COC(C)(C)OC2C2OC(C)(C)OC12 (configuration not stated) | -6.25%
18 | CCOc1ccc(/C=C(\C(=O)c2ccccc2)S(=O)(=O)c2ccc(OC)cc2)cc1OC | 5.8%
19 | CC(C)(C)[Si](C)(C)OCC1OC(n2cnc3c(=O)[nH]cnc32)CC1O (configuration not stated) | 8%
20 | COc1ccc(Cl)cc1NC(=O)Oc1ccc(NC(C)=O)cc1 | -1.3%
21 | CSc1ccc2nncc(SC)c2c1 | 40.1%
22 | OC(COc1cccc(C(F)(F)F)c1)CN1CCN(c2ccc(F)cc2)CC1 (configuration not stated) | 88.5% (active)
23 | CCOc1ccc(N=Nc2c(-c3ccccc3)nn(C(=O)CC(=O)Nc3ccccc3Cl)c2-c2ccccc2)cc1 | 3.5%
24 | CN(C)C(n1cc2c(c1)-c1ccc(Cl)cc1C(c1ccccc1F)=NC2)n1cc2c(c1)-c1ccc(Cl)cc1C(c1ccccc1F)=NC2 | 7.8%
25 | C1CSCCSCCS1 | 4.85%
26 | Cc1ncc(CO)c(/C=N\OCc2cccc(Cl)c2)c1O | -1.95%
27 | N#C/C(=C\c1ccccc1)c1cccc(F)c1 | -4.05%

Row | SMILES | growth inhibition
28 | O=[N+]([O-])c1c[nH]c2ncnc(Cl)c12 | -6.8%
29 | O=C(N/N=C/c1ccc(O)cc1)C(c1ccccc1)N1CCCCC1 (configuration not stated) | -18.8%
30 | COc1ccc(N=C=Nc2ccc(OC)cc2)cc1 | 9.6%
31 | OCc1ccccc1Sc1ccccc1CO | 11.8%
32 | CCNC(=O)c1ccc(C(C)C)cc1 | 4.75%
33 | CCOC(=O)Cc1ccc(N(CCO)CCO)cc1 | -0.2%
34 | Cc1cc(C(=O)C(C#N)=Nc2ccc(N(C)C)cc2)c(CN2C(=O)c3ccccc3C2=O)c(=O)n1C | -28.1%
35 | O=C(O)c1cccc(OCCO)c1 | -26.4%
36 | Nc1cncnc1N | 16.2%
37 | CC1(C)Oc2ccccc2OC1O (configuration not stated) | -14.7%
38 | C/C=C/C=C/C(=O)OCCCC | 5.65%
39 | Cc1ccc(C(=O)CC2=Nc3nnc(CCCCCCCc4nnc5n4C(=O)C(CC(=O)c4ccc(C)cc4)=N5)n3C2=O)cc1 | -22%
40 | CC1CC1C(N)C1CC1C (configuration not stated) | 23.9%
41 | NC(=O)OCCOC(N)=O | -9.95%
42 | N#CCNC(=O)Cc1ccccc1 | -12.4%
43 | CN(C)c1ccc(C(c2ccc(N(C)C)cc2)c2ccc([N+](=O)[O-])cc2)cc1 | 8.3%
44 | COCN(CCc1ccccc1)CCN(C)C | 7.2%
45 | C[N+](C)(CCCCCCCCCC[N+](C)(C)CC(=O)c1ccccc1)CC(=O)c1ccccc1 | -11.8%
46 | COc1cccc(C)c1NC(=O)NCCCl | -25.2%
47 | COC1=CC(=O)c2cc3ccc(OC)c(N)c3nc2C1=O | -4.2%
